Experiment [1] is described as follows: CCTE_Harrill_HTTr_Viability_MCF7: CCTE's 6-hour Cell Viability Assessment for the High-Throughput Transcriptomics (HTTr) Platform, in MCF-7 cells cultured in DMEM + 10% fetal bovine serum, Harrill Lab (AID 2284010). An outline of the steps:
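MCF-7 cells in DMEM + 10% FBS, 384-well, exposed 6 h to an eight-point dilution series. Membrane integrity scored by high-content imaging of propidium iodide exclusion; bidirectional fit versus DMSO.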

A short description of experiment [2]: CCTE_Harrill_HTTr_Apoptosis_MCF7: CCTE's 6-hour Apoptosis Assessment for the High-Throughput Transcriptomics (HTTr) Platform, in MCF-7 cells cultured in DMEM + 10% fetal bovine serum, Harrill Lab (AID 2284011). In a few lines:
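High-content imaging of CellEvent Caspase 3/7 Green signal follows a six-hour exposure, with eight concentrations per chemical. MCF-7 cells grown in DMEM plus 10% fetal bovine serum; activity fitted in both directions against DMSO.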

Experiment [3] can be described thus: CCTE_Harrill_HTTr_CellCount_MCF7: CCTE's Cell Proliferation Assessment for the High-Throughput Transcriptomics (HTTr) Platform, Harrill Lab (AID 2284012; active = hit-call score of the fitted dose curve at least 0.9, where 1 is the maximum;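 note: cells exposed to compound for six hours; intended direction is loss of nuclei count meaning fewer cells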). In a few lines: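 MCF7 cells exposed 6 hours to an eight-point dilution series; Hoechst-stained nuclei counted by high-content imaging. Bidirectional curve fitting against DMSO baseline.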
Experiment [4] concerns the target Estrogen receptor (Homo sapiens) (UniProt P03372). In words: CCTE_Deisenroth_AIME_96WELL_LUC_Active: CCTE's 96-well Estrogen Receptor Transactivation Assay with AIME metabolic competence (ERTA luciferase; metabolism positive), Deisenroth Lab (AID 2284023; active = hit-call score of the fitted dose curve at least 0.9, where 1 is the maximum). In a few lines:
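Chemicals pre-incubated 2 h with alginate-immobilized phenobarbital/beta-naphthoflavone-induced male Sprague Dawley rat liver S9, then medium transferred to VM7Luc4E2 cells for 24 h luciferase read-out. 10-point series 0.002 - 200 uM; fitted relative to 17beta-estradiol.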

For experiment [5] the target is unchanged. In words: CCTE_Deisenroth_AIME_96WELL_LUC_Inactive: CCTE's 96-well Estrogen Receptor Transactivation Assay without AIME metabolic competence (ERTA luciferase; metabolism negative), Deisenroth Lab (AID 2284025; active = hit-call score of the fitted dose curve at least 0.9, where 1 is the maximum). The protocol:
CCTE_Deisenroth_AIME_96WELL (AIME metabolism assay) is a cell-based, single-readout assay that uses VM7Luc4E2, a human mammary gland/breast cell line, with measurements taken at 24 hour after chemical dosing in a 96-well plate.CCTE_Deisenroth_AIME_96WELL_LUC_Inactive is one of four assay components measured or calculated from the CCTE_Deisenroth_AIME_96WELL assay. It is designed to make measurements of luciferase induction, a form of inducible reporter, as detected with bioluminescence signals by luciferase-coupled ATP quantitation technology.CCTE_Deisenroth_AIME_96WELL_LUC_Inactive is a component of the CCTE_Deisenroth_AIME_96WELL assay that measures the effect of retroftting the VM7Luc ERTA assay with the Alginate Immobolization of Metabolic Enzymes (AIME) metabolism method. AIME is optimized to impart phase I hepatic metabolism using phenobarbital/beta-naphthoflavone induced hepatic S9 from male Sprague Dawley rats. Parent chemicals are incubated for 2 hours in the AIME assay prior to transfer to the VM7Luc ERTA assay plate. […] This endpoint evaluates reporter induction in metabolism negative mode. […] This assay endpoint, CCTE_Deisenroth_AIME_96WELL_LUC_Inactive, was analyzed in the positive analysis fitting direction relative to 17beta-estradiol as the positive control in the ERTA assay. […]

Experiment [6] in a line: CCTE_Deisenroth_AIME_96WELL_CTox_Active: Cytotoxicity Assessment (CTOX) in CCTE's 96-well Estrogen Receptor Transactivation Assay with AIME metabolic competence (metabolism positive), Deisenroth Lab (AID 2284028; active = hit-call score of the fitted dose curve at least 0.9, where 1 is the maximum). In a few lines:
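Chemicals (0.002–200 uM) were first incubated 2 h with alginate-immobilized phenobarbital/beta-naphthoflavone-induced male rat liver S9; conditioned medium then went onto VM7Luc4E2 cells for 24 h, with viability read by protease-substrate fluorescence, fitted bidirectionally.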

Records with an inconclusive call do not appear. Activity calls are given as the source filed them. Rule for the calls, unless noted: active = hit-call score of the fitted dose curve at least 0.9, where 1 is the maximum; inactive = score below 0.9.

A word on the AC50: it is the concentration giving half of the maximal activity seen.

Estrogen receptor (Homo sapiens), sequence (P03372 whole entry, looked up): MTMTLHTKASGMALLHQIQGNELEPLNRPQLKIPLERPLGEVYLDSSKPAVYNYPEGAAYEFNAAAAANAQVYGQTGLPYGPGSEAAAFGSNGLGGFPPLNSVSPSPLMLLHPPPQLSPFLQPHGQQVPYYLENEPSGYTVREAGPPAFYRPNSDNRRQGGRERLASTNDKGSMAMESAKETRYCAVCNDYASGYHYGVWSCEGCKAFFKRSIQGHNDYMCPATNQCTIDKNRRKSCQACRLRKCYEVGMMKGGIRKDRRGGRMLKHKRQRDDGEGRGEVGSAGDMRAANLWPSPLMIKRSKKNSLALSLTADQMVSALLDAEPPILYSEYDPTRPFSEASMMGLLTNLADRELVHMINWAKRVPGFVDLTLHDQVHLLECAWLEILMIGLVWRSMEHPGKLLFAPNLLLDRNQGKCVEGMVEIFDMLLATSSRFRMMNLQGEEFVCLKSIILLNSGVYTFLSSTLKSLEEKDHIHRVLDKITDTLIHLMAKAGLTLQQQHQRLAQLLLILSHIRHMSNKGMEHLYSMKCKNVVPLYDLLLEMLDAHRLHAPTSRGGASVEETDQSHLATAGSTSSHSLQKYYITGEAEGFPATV

Take `O=C(O)CCCC[C@@H]1SC[C@@H]2NC(=O)N[C@@H]21`: the outcome in experiment [1], in experiment [2] and in experiment [3] was inactive.
Take `C#CC1(O)CC[C@H]2[C@@H]3CCC4=CCCC[C@@H]4[C@H]3CC[C@@]21C` (some centres undefined): the result in experiment [1] and in experiment [2] was inactive.
Regarding `C=CC(=O)NC(C)(C)CS(=O)(=O)O`, the result in experiment [1] and in experiment [2] was inactive.
As for `CC(=O)[C@H]1[C@H](C#N)C[C@H]2[C@@H]3CC=C4C[C@@H](O)CC[C@]4(C)[C@H]3CC[C@@]21C`, the result in experiment [1], in experiment [2] and in experiment [3] was inactive.
On to `NC(=O)N=NC(N)=O`, for which the outcome in experiment [1], in experiment [2] and in experiment [3] was inactive.
With `C=C(C)[C@H]1CC=C(C)CC1`, the result in experiment [1], in experiment [2] and in experiment [3] was inactive.
For `CC1(C)[C@H]2CC[C@]1(C)C(=O)C2`, the outcome in experiment [1], in experiment [2] and in experiment [3] was inactive.
In the case of `O=C(Nc1cccc(C(F)(F)F)c1)c1cc(Br)cc(Br)c1O`, the outcome in experiment [1], in experiment [2] and in experiment [3] was inactive.
With `CCCCC(CC)COC(=O)c1ccccc1` (centres undefined), the outcome in experiment [1], in experiment [2] and in experiment [3] was inactive.
In the case of `CCCCCCCCCCCCCCCC(=O)OCC`, the result in experiment [1], in experiment [2] and in experiment [3] was inactive.
Regarding `CCN(Cc1cccc(S(=O)(=O)O)c1)c1ccc(C(=C2C=CC(=[N+](CC)Cc3cccc(S(=O)(=O)[O-])c3)C=C2)c2ccccc2)cc1`, the result in experiment [1], in experiment [2] and in experiment [3] was inactive.
Consider `Cc1cc(C)c(C)cc1C`, for which the result in experiment [1], in experiment [2] and in experiment [3] was inactive.
Take `C1CN(SSN2CCOCC2)CCO1`: the outcome in experiment [1], in experiment [2] and in experiment [3] was inactive.
In the case of `CCCCCCC(O)CO` (centres undefined), the outcome in experiment [1], in experiment [2] and in experiment [3] was inactive.
For `C=C1C2CCC(C2)C1(C)C` (centres undefined), the result in experiment [1], in experiment [2] and in experiment [3] was inactive.
As to `O=C(Nc1ccccc1)c1ccccc1O`, the result in experiment [1], in experiment [2] and in experiment [3] was inactive.
Consider `CCCCOCCOC(=O)COc1nc(Cl)c(Cl)cc1Cl`, for which the outcome in experiment [1], in experiment [2] and in experiment [3] was inactive.
Regarding `C[C@]12CCC(=O)C=C1CC[C@@H]1[C@@H]2C(=O)C[C@@]2(C)[C@H]1CC[C@]2(O)C(=O)CO`, the outcome in experiment [1], in experiment [2] and in experiment [3] was inactive.
For the compound `Nc1ccc(N=Nc2ccccc2)c(N)n1`, the result in experiment [1], in experiment [2] and in experiment [3] was inactive.
With `CCCCCCCCCCCCCCCC[n+]1ccccc1`, the half-maximal activity concentration (AC50) was 77.1 µM (active) in experiment [1] and 61.4 µM (active) in experiment [2]. Besides, the compound was classed as inactive in experiment [3].
For `c1ccc(-c2ccccn2)nc1`, the result in experiment [1], in experiment [2] and in experiment [3] was inactive.
For `COC(=O)C1=C(C)NC(C)=C(C(=O)OCC(C)C)C1c1ccccc1[N+](=O)[O-]` (centres undefined), the result in experiment [1], in experiment [2] and in experiment [3] was inactive.
As for `CC(=O)NS(=O)(=O)c1ccc(N)cc1`, the result in experiment [1], in experiment [2] and in experiment [3] was inactive.
Take `c1c[nH]cn1`: the result in experiment [1], in experiment [2] and in experiment [3] was inactive.
As to `NC(=O)c1ccccc1O`, the outcome in experiment [1], in experiment [2] and in experiment [3] was inactive.
Consider `C1=Cc2ccccc2C1`, for which the outcome in experiment [1], in experiment [2] and in experiment [3] was inactive.
`COc1ccc(-c2coc3cc(O)ccc3c2=O)cc1`: the outcome in experiment [1], in experiment [2], in experiment [3] and in experiment [6] was inactive. For the same compound, the AC50 in experiment [4] was 6.69 µM (active); in experiment [5], 5.41 µM (active).
For `CCCOC(=O)CCCCC(=O)OCCC`, the result in experiment [1], in experiment [2] and in experiment [3] was inactive.
As to `CC1(C)O[C@@H]2C[C@H]3[C@@H]4C[C@H](F)C5=CC(=O)CC[C@]5(C)[C@H]4[C@@H](O)C[C@]3(C)[C@]2(C(=O)CO)O1`, the result in experiment [1], in experiment [2] and in experiment [3] was inactive.
In the case of `NC(=O)OCC(COC(N)=O)c1ccccc1`, the result in experiment [1], in experiment [2] and in experiment [3] was inactive.
With `CC(C)(Oc1ccc(C2CC2(Cl)Cl)cc1)C(=O)O` (centres undefined), the result in experiment [1], in experiment [2] and in experiment [3] was inactive.
Turning to `CCOC(=O)N1CCC(=C2c3ccc(Cl)cc3CCc3cccnc32)CC1`, the result in experiment [1], in experiment [2] and in experiment [3] was inactive.
In the case of `CC(=O)Nc1nnc(S(N)(=O)=O)s1`, the result in experiment [1], in experiment [2] and in experiment [3] was inactive.
Consider `O=c1c2ccccc2oc2ccccc12`, for which the outcome in experiment [1], in experiment [2] and in experiment [3] was inactive.
Regarding `CC(C)(C)c1ccc(OC(=O)c2ccccc2O)cc1`, the AC50 in experiment [4] is 17.8 µM (active); in experiment [5], 23.7 µM (active). The outcome in experiment [6] was inactive.
With `OC1CCCCCCCCCCC1`, the result in experiment [1], in experiment [2] and in experiment [3] was inactive.
Turning to `CC/C=C\C/C=C\C/C=C\CCCCCCCC(=O)O`, the result in experiment [1], in experiment [2] and in experiment [3] was inactive.
Take `CC1(C)O[C@@H]2C[C@H]3[C@@H]4C[C@H](F)C5=CC(=O)C=C[C@]5(C)[C@@]4(F)[C@@H](O)C[C@]3(C)[C@]2(C(=O)CO)O1`: the result in experiment [1], in experiment [2] and in experiment [3] was inactive.
Regarding `CC(=O)OCC(=O)[C@@]12N=C(C)O[C@@H]1C[C@H]1[C@@H]3CCC4=CC(=O)C=C[C@]4(C)[C@H]3[C@@H](O)C[C@@]12C`, the outcome in experiment [1], in experiment [2] and in experiment [3] was inactive.
As to `O=C1c2cccc(O)c2C(=O)c2c(O)cc(CO)cc21`, the outcome in experiment [1], in experiment [2] and in experiment [3] was inactive.
As for `CCCCCCCC/C=C\CCCCCCCC(=O)O`, the outcome in experiment [1], in experiment [2] and in experiment [3] was inactive.

The values are drawn from PubChem BioAssay (EPA / NIEHS).
